Results taken from PubChem BioAssay AID1159580 (chemical genetic matrix, 2015).
Where “and” joins values, the source holds several entries; their conditions need not be identical. Equal entries are not always repeated. The whole screen tested about 5,500 compounds, of which about 2,000 (36%) were called active. Not shown: some 18% with an inconclusive outcome. No stated cut-off is given here; in the data, active means normalized growth mostly below about 0.91 (no sharp cut-off); inconclusive means no clear call, values can overlap the other calls; inactive means mostly above about 0.92. The list shows a part of the results.

Test: chemical genetic growth profiling, strain panel (AID 1159580);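 further: tested at 20 µM; growth read once vehicle control cultures reached saturation at 30 °C; 1 = growth at the plate median or of vehicle wells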
Conditions: S. cerevisiae deletion strains, growth OD

Measured: normalized growth

C=CC1=C(C(=O)O)N2C(=O)[C@@H](NC(=O)/C(=N/O)c3csc(N)n3)[C@H]2SC1
inactive: locus YAL013W, strain DEP1, stronger effect = lower value 1 | locus YAL021C, strain ccr4, stronger effect = lower value 1.01 | locus YAL026C, strain drs2, stronger effect = lower value 1.02 | locus YAL030W, strain snc1, stronger effect = lower value 1.01 | locus YBL061C, strain skt5, stronger effect = lower value 1.03 | locus YBR009C, strain hhf1, stronger effect = lower value 1 | locus YBR021W, strain FUR4, stronger effect = lower value 1.02 | locus YBR023C, strain chs3, stronger effect = lower value 1.02 | locus YBR171W, strain sec66, stronger effect = lower value 1.03 | locus YBR229C, strain ROT2, stronger effect = lower value 0.992 | locus YBR231C, strain swc5, stronger effect = lower value 1.01 | locus YBR279W, strain paf1, stronger effect = lower value 1.01 | locus YCL011C, strain gbp2, stronger effect = lower value 1.04 | locus YCL016C, strain dcc1, stronger effect = lower value 1.03 | locus YCL029C, strain bik1, stronger effect = lower value 0.987 | locus YCL061C, strain MRC1, stronger effect = lower value 1.04 | locus YCL069W, strain vba3, stronger effect = lower value 1.02 | locus YCR088W, strain abp1, stronger effect = lower value 1.02 | locus YDL005C, strain med2, stronger effect = lower value 1.02 | locus YDL035C, strain GPR1, stronger effect = lower value 1.03 | locus YDL040C, strain nat1, stronger effect = lower value 1.01 | locus YDL074C, strain BRE1, stronger effect = lower value 1.04 | locus YDL101C, strain DUN1, stronger effect = lower value 0.991 | locus YDL134C, strain PPH21, stronger effect = lower value 0.99 | locus YDL185W, strain tfp1, stronger effect = lower value 0.99 | locus YDL192W, strain arf1, stronger effect = lower value 0.986 | locus YDR001C, strain nth1, stronger effect = lower value 1.02 | locus YDR069C, strain doa4, stronger effect = lower value 1.04 | locus YDR101C, strain arx1, stronger effect = lower value 0.99 | locus YDR137W, strain rgp1, stronger effect = lower value 1.03 | locus YDR150W, strain NUM1, stronger effect = lower value 1.01 | locus YDR159W, strain sac3, stronger effect = lower value 1.02 | locus YDR162C, strain NBP2, stronger effect = lower value 1.03 | locus YDR195W, strain ref2 1 | locus YDR297W, strain sur2, stronger effect = lower value 1.03 | locus YDR318W, strain mcm21, stronger effect = lower value 1.01 | locus YDR334W, strain swr1, stronger effect = lower value 1.02 | locus YDR335W, strain msn5, stronger effect = lower value 1.02 | locus YDR388W, stronger effect = lower value 0.995 | locus YDR392W, strain spt3, stronger effect = lower value 1.01 | locus YDR502C, strain sam2, stronger effect = lower value 0.993 | locus YEL003W, strain gim4, stronger effect = lower value 1.01 | locus YEL037C, strain rad23, stronger effect = lower value 1.02 | locus YEL061C, strain CIN8 (second series), stronger effect = lower value 1.01 | locus YEL061C, strain CIN8, stronger effect = lower value 1.01 | locus YER015W, strain faa2, stronger effect = lower value 1.02 | locus YER016W, strain bim1, stronger effect = lower value 1.02 | locus YER110C, stronger effect = lower value 0.978 | locus YER111C, strain swi4, stronger effect = lower value 1.01 | locus YER155C, strain BEM2 (second series), stronger effect = lower value 1.06 | locus YER155C, strain BEM2, stronger effect = lower value 0.994 | locus YER167W, strain BCK2, stronger effect = lower value 1 | locus YFR010W, strain ubp6, stronger effect = lower value 1.03 | locus YGL078C, strain dbp3, stronger effect = lower value 0.989 | locus YGL086W, strain mad1, stronger effect = lower value 0.999 | locus YGL167C, strain pmr1, stronger effect = lower value 1.01 | locus YGL173C, strain kem1, stronger effect = lower value 1.04 | locus YGL227W, strain vid30, stronger effect = lower value 1.01 | locus YGL240W, strain doc1, stronger effect = lower value 1.01 | locus YGL248W, strain PDE1, stronger effect = lower value 0.989 | locus YGL253W, strain hxk2, stronger effect = lower value 1.01 | locus YGR078C, strain PAC10, stronger effect = lower value 1.07 | locus YGR135W, strain pre9, stronger effect = lower value 0.991 | locus YGR229C, strain SMI1, stronger effect = lower value 1.06 | locus YGR252W, strain gcn5, stronger effect = lower value 1 | locus YHR013C, strain ard1, stronger effect = lower value 1.08 | locus YHR027C, strain rpn1, stronger effect = lower value 1.02 | locus YHR030C, strain SLT2, stronger effect = lower value 1 and 0.986 | locus YHR079C, strain IRE1 (second series), stronger effect = lower value 0.989 | locus YHR079C, strain IRE1, stronger effect = lower value 0.975 | locus YHR094C, strain hxt1, stronger effect = lower value 0.991 | locus YHR129C, strain ARP1, stronger effect = lower value 0.995 | locus YHR142W, strain chs7, stronger effect = lower value 1.01 | locus YHR200W, strain rpn10, stronger effect = lower value 0.988 | locus YIL066C, strain RNR3, stronger effect = lower value 1.01 | locus YIL073C, strain SPO22, stronger effect = lower value 1.04 | locus YIL125W, strain kgd1, stronger effect = lower value 0.991 | locus YIR030C, strain dcg1, stronger effect = lower value 0.989 | locus YJL092W, strain hpr5, stronger effect = lower value 1.02 | locus YJL095W, strain BCK1 (second series), stronger effect = lower value 1.01 | locus YJL095W, strain BCK1, stronger effect = lower value 1.01 and 0.982 | locus YJL115W, strain asf1, stronger effect = lower value 1.05 | locus YJL129C, strain trk1, stronger effect = lower value 1.02 | locus YJL134W, strain LCB3, stronger effect = lower value 0.995 | locus YJL154C, strain vps35, stronger effect = lower value 1.02 | locus YJL164C, strain tpk1, stronger effect = lower value 1.04 | locus YJL166W, strain qcr8, stronger effect = lower value 1.04 | locus YJL168C, strain set2, stronger effect = lower value 0.986 | locus YJL187C, strain SWE1 (second series), stronger effect = lower value 0.997 | locus YJL187C, strain SWE1, stronger effect = lower value 1.03 | locus YJR043C, strain POL32, stronger effect = lower value 1.01
